Screening results: PubChem BioAssay, National Center for Advancing Translational Sciences (NCATS)
The list is not random: actives were taken first. Their share in the collection is about 11%.
HPGD inh – qHTS Assay for Inhibitors of HPGD (15-Hydroxyprostaglandin Dehydrogenase); 15-hydroxyprostaglandin dehydrogenase [NAD(+)] (Homo sapiens), P15428; Potency, µM, actives largely listed as inhibitors; purified HPGD, NADH fluorescence kinetic, PGE2 substrate; 150,000 compounds, 4.3% hits
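20 nM HPGD preincubated 15 min at room temperature with compound in 50 mM Tris-HCl pH 8, 0.01% Tween 20. Started with 1 mM NAD+ and 30 uM prostaglandin E2; NADH fluorescence (360/450 nm) read 5 times over 30-s intervals, last minus first.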
PNC inhibitor – High Content Assay for Compounds that inhibit the Assembly of the Perinucleolar Compartment; PC3M PTB-GFP, PNC prevalence imaging, 16 h; active compounds read low; AID 2417, 2010; activity change (PNC), negative = inhibition, % at 10 µM; 140,000 compounds, 3.1% hits;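 active means readout at or below -70, meaning at least 70% loss of cells showing the perinucleolar compartment, a nuclear body marking cancer cells; inconclusive means readout between -30 and a set limit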
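Read-out is percentage of cells bearing a perinucleolar compartment, from automated 20x imaging of fixed, Hoechst-stained PC3M PTB-GFP cells. Cells were seeded 4 h, then exposed 16 h to compound (23 nl of library stock) in duplicate plates.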
ALDH1A1 inh – qHTS Assay for Inhibitors of Aldehyde Dehydrogenase 1 (ALDH1A1); Aldehyde dehydrogenase 1A1 (Homo sapiens), P00352; Purified ALDH1A1, NADH fluorescence, propionaldehyde substrate; Potency, µM (doses to about 75.3 µM), actives largely listed as inhibitors; 220,000 compounds, 7.3% hits; AID 1030, 2008
A number is an active result. Unless noted, the call rests on the fitted dose curve; in most records, active means well fitted inhibition curve with a large enough effect (not every such curve was filed as active); inconclusive means small, poorly fitted or top-dose-only effect, or another doubt; inactive means no such curve, though single readings can be large or run the other way.

Results for COC(=O)c1coc(-c2ccc(C)cc2)c1C(=O)OC ?
HPGD inh: inactive; PNC inhibitor: inactive; ALDH1A1 inh: 22µM

What do the screens show for `CC1CCCC(C)N1C(=O)CSCc1ccc(Cl)cc1` (stereo unspecified)?
HPGD inh: inactive; PNC inhibitor: inactive; ALDH1A1 inh: 22µM

What do the screens show for `O=C(Oc1ccc2c(-c3ccccc3)cc(=O)oc2c1)c1cccs1`?
HPGD inh: inconclusive; PNC inhibitor: inactive; ALDH1A1 inh: 11µM

What do the screens show for `COc1cc(NC(=O)CSc2nc(C)c(C)c(C)n2)cc(OC)c1`?
ALDH1A1 inh: inactive

Results for CCOC(=O)c1c(NC(=O)CCC(=O)O)sc2c1CCCCC2 ?
HPGD inh: 8.91µM; PNC inhibitor: inconclusive; ALDH1A1 inh: 8.91µM

Results for CCOC(=O)CSCC(=O)Nc1c(C(=O)C2CC2)oc2ccccc12 ?
HPGD inh: inactive; PNC inhibitor: inconclusive; ALDH1A1 inh: inactive

What do the screens show for `COc1ccc(OC)c(/C=c2\sc3nc(-c4cccs4)nn3c2=O)c1`?
HPGD inh: inactive; PNC inhibitor: inactive; ALDH1A1 inh: inactive

How did Cc1cc(NC(=O)c2noc3c2CCc2ccccc2-3)no1 do in these assays?
HPGD inh: inactive; PNC inhibitor: inactive; ALDH1A1 inh: inactive

How did O=C(COC(=O)c1ccccc1Nc1cccc(C(F)(F)F)c1)NCc1ccco1 do in these assays?
HPGD inh: inactive; PNC inhibitor: inactive; ALDH1A1 inh: inconclusive

How did N/C(=N\O)c1ccc(NC(=O)c2cccs2)cc1 do in these assays?
HPGD inh: inconclusive; PNC inhibitor: inactive; ALDH1A1 inh: inconclusive

What do the screens show for `Cc1ccccc1CSCCNC(=O)CCSc1ccccc1`?
HPGD inh: 10µM; PNC inhibitor: inactive; ALDH1A1 inh: 7.1µM

How did CCC1(C)Cc2c(sc(NC(=S)NC(=O)c3ccccc3)c2C#N)CO1 (stereo unspecified) do in these assays?
HPGD inh: 7.9µM; PNC inhibitor: inconclusive; ALDH1A1 inh: inconclusive

What do the screens show for `CN1CCc2cccc3c2C1Cc1ccc(O)c(O)c1-3` (stereo unspecified)?
HPGD inh: 5µM; ALDH1A1 inh: inconclusive

How did COc1ccccc1NC(=O)CN1CCN(c2ccccn2)CC1 do in these assays?
HPGD inh: inactive; PNC inhibitor: inactive; ALDH1A1 inh: inconclusive

Results for O=C(CCc1nc(-c2ccccc2)no1)N1CCCC1 ?
HPGD inh: inactive; PNC inhibitor: inactive; ALDH1A1 inh: inactive

Results for COc1ccc(OCCSc2nnc(C(C)NC(=O)c3ccccc3F)n2C)cc1 (stereo unspecified) ?
ALDH1A1 inh: inactive

What do the screens show for `COc1ccc(C(NC(=O)N2CC(C)OC(C)C2)C(Cl)(Cl)Cl)cc1F` (stereo unspecified)?
HPGD inh: inactive; PNC inhibitor: inactive; ALDH1A1 inh: inactive

What do the screens show for `O=S(=O)(c1ccccc1)N1CCN=C1SCc1cccc(Cl)c1`?
HPGD inh: inactive; PNC inhibitor: inconclusive; ALDH1A1 inh: inactive

How did COC(=O)C[C@H]1c2ccccc2C2=C(C[C@@H](C)[C@H]3C(=O)N(c4ccccc4)C(=O)[C@@H]23)N1C(=O)OC do in these assays?
HPGD inh: inactive; ALDH1A1 inh: inconclusive

How did Nc1ccc(F)cc1F do in these assays?
HPGD inh: inactive; ALDH1A1 inh: inconclusive

Results for Cc1cc(-c2ccco2)n(-c2ccccc2)n1 ?
HPGD inh: 32µM; PNC inhibitor: inconclusive; ALDH1A1 inh: 1.4µM

Results for COc1cccc(-c2nnc(NC(=O)c3cccs3)s2)c1 ?
ALDH1A1 inh: inactive

How did CC1(C)CN(c2ccsc2C(=O)O)C1=O do in these assays?
ALDH1A1 inh: inactive

Results for CCC1(CC)Cc2ccccc2-c2nc(NCCO)[nH]c(=O)c21 ?
HPGD inh: inconclusive; PNC inhibitor: -100; ALDH1A1 inh: inconclusive
